Where a name gives a salt, the structure may show the parent alone.
system: thyroid hormone receptor (endogenous TRα and TRβ); set-up: species or system GH3-TRE-Luc (rat pituitary); GH3-TRE-Luc luciferase reporter, antagonist mode against 1 nM T3, loss of signal, qHTS; conditions: antagonist mode, 1 nM T3, no GH3 cytotoxicity hit, read-out: Average AC50 (uM) GH3-TRE-Antag

| SMILES | AC50 [µM] |
| --- | --- |
| COc1cc(CC(C)N)cc2c1OCO2 (stereo not shown) [1-(7-Methoxy-1,3-benzodioxol-5-yl)propan-2-amine hydrochloride] | 48.3 |
| CN(C)c1ccc(C(c2ccccc2)c2ccc(N(C)C)cc2)cc1 [Leucomalachite green] | 20.8 |
| Nc1ccc2c(c1)Cc1ccccc1-2 [2-Aminofluorene] | 52 |
| CN1C[C@H](C(=O)N[C@]2(C)O[C@@]3(O)[C@@H]4CCCN4C(=O)[C@H](Cc4ccccc4)N3C2=O)C=C2c3cccc4[nH]cc(c34)C[C@H]21 [Ergotamine D-tartrate] | 36.2 |
| CCC1COC(Cn2cncn2)(c2ccc(Cl)cc2Cl)O1 (stereo not shown) [Etaconazole] | 36.8 |
| CNP(=O)(OC)Oc1ccc(C(C)(C)C)cc1Cl (stereo not shown) [Crufomate] | 52.9 |
| CC(C)(N)Cc1ccc(Cl)cc1 [Chlorphentermine hydrochloride] | 39.2 |
| C[C@]12CCC(=O)C[C@@H]1CC[C@@H]1[C@@H]2CC[C@]2(C)[C@@H](O)CC[C@@H]12 [5alpha-Dihydrotestosterone] | 27.8 |
| CCCCC(CC)COP(=O)(Oc1ccccc1)Oc1ccccc1 (stereo not shown) [2-Ethylhexyl diphenyl phosphate] | 48.3 |
| COP(=S)(OC)Oc1ccc(S(=O)(=O)N(C)C)cc1 [Famphur] | > 50 |
| O=C1C(=O)c2cccc3cccc1c23 [Acenaphthenequinone] | 76.1 |
| C=C(Cl)CSC(=S)N(CC)CC [Sulfallate] | 86.5 |
| COC(=O)c1c(C(F)F)nc(C(F)(F)F)c(C2=NCCS2)c1CC(C)C [Thiazopyr] | > 90 |
| COP(=S)(OC)Oc1nc(Cl)c(Cl)cc1Cl [Chlorpyrifos-methyl] | 78.8 |
| CC(C)(C)c1ccccc1OP(=O)(Oc1ccccc1)Oc1ccccc1 [tert-Butylphenyl diphenyl phosphate] | 88.4 |
| Nc1ccccc1C(=O)Oc1ccc2ccccc2c1 [Naphthalen-2-yl 2-aminobenzoate] | 82.4 |

| SMILES | AC50 [µM] |
| --- | --- |
| CNC(=O)O/N=C(\SC)C(=O)N(C)C [Oxamyl] | > 90 |
| Clc1ccccc1-c1ccccc1Cl [2,2'-Dichlorobiphenyl] | > 100 |
| CCCCSP(=O)(SCCCC)SCCCC [Tribufos] | 50.4 |
| C[C@]12CC[C@H]3[C@@H](CCC4=CC(=O)CC[C@@]43C)[C@@H]1CC[C@@H]2O [Testosterone] | 59 |
| C[C@]12C=CC(=O)C=C1CC[C@@H]1[C@@H]2CC[C@@]2(C)[C@H]1CC[C@]2(C)O [Methandrostenolone] | 34.4 |
| C[C@@H]1[C@H]2Cc3ccc(O)cc3[C@]1(C)CCN2C [(-)-Metazocine fumarate (1:1)] | 50.6 |
| Oc1ccc(Cl)c(Cl)c1Cl [2,3,4-Trichlorophenol] | 87.3 |
| CCOP(=S)(OCC)SCn1nnc2ccccc2c1=O [Azinphos-ethyl] | > 90 |
| CCOP(=O)(OCC)O/C(=C\Cl)c1ccc(Cl)cc1Cl [Chlorfenvinphos] | > 50 |
| CCOP(=S)(OCC)SCSP(=S)(OCC)OCC [Ethion] | 71.9 |
| N#CSCc1ccccc1 [Benzyl thiocyanate] | 56.4 |
| C[C@]12CCC(=O)C[C@@H]1CC[C@@H]1[C@@H]2CC[C@@]2(C)[C@H]1CC[C@]2(C)O [Mestanolone] | 10.8 |
| CCCSP(=S)(OCC)Oc1ccc(Cl)cc1Cl (stereo not shown) [Prothiofos] | 86.7 |
| Clc1nc(Cl)nc(Cl)n1 [2,4,6-Trichloro-s-triazine] | > 90 |
| COc1ccc2c(c1)[C@]13CCCC[C@@H]1[C@H](C2)N(C)CC3 [Dextromethorphan hydrobromide monohydrate] | 21.1 |
| CC(=O)O[C@H]1CC[C@@]2(C)C(=CC[C@@H]3[C@@H]2CC[C@]2(C)C(=O)CC[C@@H]32)C1 [Dehydroepiandrosterone acetate] | 17.4 |

same assay, conditions: read-out: Average AC50 (uM) GH3-TRE-Antag; 24 h; antagonist

| SMILES | AC50 [µM] |
| --- | --- |
| COc1cc(C[C@H](C)N)c(OC)cc1C [(S)-(+)-2,5-Dimethoxy-4-methylamphetamine hydrochloride] | 49.7 |
| Cc1ccc(OP(=O)(Oc2ccc(C)cc2C)Oc2ccc(C)cc2C)c(C)c1 [TXP] | 70.6 |
| Nc1c(Cl)cc([N+](=O)[O-])cc1Cl [Dicloran] | 91.8 |
| CCc1cc(OC)c(C[C@@H](C)N)cc1OC [(-)-2,5-Dimethoxy-4-ethylamphetamine hydrochloride] | 71.2 |
| O=C1CN=C(c2ccccc2)c2cc(Cl)ccc2N1CC1CC1 [Prazepam] | > 50 |
| CSCCCN=C=S [3-(Methylthio)propyl isothiocyanate] | > 90 |
| C[C@]12CC[C@H]3[C@@H](CCC4=CC(=O)CC[C@@H]43)[C@@H]1CC[C@@H]2O [Nandrolone] | 32.5 |
| CN(C)CCc1c[nH]c2cccc(O)c12 [Psilocin] | 91 |

— paper PMC6792352, “Limited Chemical Structural Diversity Found to Modulate Thyroid Hormone Receptor in the Tox21 Chemical Library” (Environmental Health Perspectives, 2019)
